PubChem BioAssay AID652257 (The Scripps Research Institute Molecular Screening Center, 2013)
The whole screen tested about 370,000 compounds, of which about 4,800 (1.3%) were called active.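 Rule for the calls: active = inhibition above about 21% made by adding two undisclosed values (limit read from the data); inactive = the rest.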 The entries come from a sample that favours actives as a whole.

The compounds below were run against Protein arginine N-methyltransferase 1 (Homo sapiens) (UniProt Q99873) (assay: PRMT1 methyltransferase inhibitors, primary screen, biochemical, fluorescence polarization (AID 652257)). Details: recombinant PRMT1, activity-based probe fluorescence polarization; at 2.79 µM; active compounds read high.
Protein arginine N-methyltransferase 1 (Homo sapiens), sequence (Q99873 whole entry, looked up): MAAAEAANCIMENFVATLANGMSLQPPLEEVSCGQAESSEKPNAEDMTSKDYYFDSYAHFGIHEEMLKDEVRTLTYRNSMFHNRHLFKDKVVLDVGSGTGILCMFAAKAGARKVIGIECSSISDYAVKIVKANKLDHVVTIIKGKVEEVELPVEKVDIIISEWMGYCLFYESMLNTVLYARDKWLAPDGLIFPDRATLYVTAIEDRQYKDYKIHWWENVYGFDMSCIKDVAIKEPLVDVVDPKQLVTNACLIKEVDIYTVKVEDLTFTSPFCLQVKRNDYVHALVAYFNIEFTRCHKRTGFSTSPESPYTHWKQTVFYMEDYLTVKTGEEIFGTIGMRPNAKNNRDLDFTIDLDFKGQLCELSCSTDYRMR

Row | Compound | inhibition
1 | Cc1cccc(-n2c(N)c(C(=O)N3CCN(C)CC3)sc2=S)c1 | 78.2% (active)
2 | Cc1c(C#N)c(NC(=O)c2ccccc2)n(Cc2ccccc2)c1C | -3.16% (inactive)
3 | Nc1nnc(SCC(=O)NCC(=O)Nc2ccc(F)c(F)c2F)s1 | 0.28% (inactive)
4 | COc1ccc2[nH]c(=O)c(CN(CC3CCCO3)C(=O)Nc3ccccc3)cc2c1 (centres undefined) | -3.84% (inactive)
5 | COc1cccc(NC(=O)CSc2nccn(-c3ccc4c(c3)OCCO4)c2=O)c1 | 29.1% (active)
6 | COc1ccccc1CNC(=O)C1CCN(S(=O)(=O)c2ccc3c(c2)CC(C)N3C(=O)C2CC2)CC1 (centres undefined) | 0.46% (inactive)
7 | COc1ccc(OCc2n[nH]c(=S)n2N)cc1 | 4.04% (inactive)
8 | O=C(Nc1ccccc1C(=O)N1CCCCC1)c1ccco1 | -7.4% (inactive)
9 | Cc1ccc(-n2c(COc3ccccc3)nnc2SCC(=O)Nc2ccc3c(c2)OCCO3)cc1 | 1.77% (inactive)
10 | Cc1ccc(Cn2c(C)nc3c(c2=O)c2nc4ccccc4nc2n3Cc2ccco2)cc1 | 24.6% (active)
11 | O=C1CCCCC1Sc1ccc(Cl)cc1[N+](=O)[O-] (centres undefined) | 48.8% (active)
12 | O=C(Nc1c(-c2ccccc2)nc2c(Br)cc(Br)cn12)c1ccco1 | 0.75% (inactive)
13 | O=C1CC(Sc2ncn[nH]2)C(=O)N1c1ccccc1 (centres undefined) | 60.4% (active)
14 | CCOc1ccc(-n2c(SCC(=O)Nc3cc(C)c(NC(=O)c4ccccc4)cc3OC)nnc2-c2cccc(Cl)c2)cc1 | 7.2% (inactive)
15 | COCCCNc1nc2c(-c3cccc(C)c3)nnn2c2ccc(Cl)cc12 | 1.2% (inactive)
16 | Cc1ccsc1-c1cc(C(=O)O)c2c(ccc3ccccc32)n1 | -0.02% (inactive)
17 | Cc1ccc(C(=O)OCC(=O)NC2CCCCCCC2)cc1C | -2.13% (inactive)
18 | CC(C)CNc1cccc2c1S(=O)(=O)N(Cc1cn(Cc3ccccc3C(F)(F)F)nn1)Cc1ccccc1O2 | 2.58% (inactive)
19 | COC(=O)c1c(C)oc2ccc(N(C(=O)Oc3ccccc3)S(=O)(=O)c3ccccc3)cc12 | 1.53% (inactive)
20 | CCN(C(=O)CSc1nnc(-c2ccc(OC(F)F)cc2)n1N)C1CCS(=O)(=O)C1 (centres undefined) | -3.24% (inactive)
21 | O=C(NC(=S)Nc1cccc(-c2ccc(CO)o2)c1)c1cccs1 | 21.4% (active)
22 | CN(C)[C@H]1CCN(c2cccc3c2S(=O)(=O)N2CC[C@H](C2)O3)C1 | 0.28% (inactive)
23 | CN(c1ccccc1)S(=O)(=O)c1ccc(C(=O)NCc2cccnc2)cc1 | -4.64% (inactive)
24 | CC(=O)C1(C(=O)Nc2nccs2)CC(c2ccccc2C(F)(F)F)=NO1 (centres undefined) | 5.04% (inactive)
25 | O=C(COc1cc(Cl)c(Cl)cc1Cl)NCCc1ccccn1 | -6.02% (inactive)
26 | COc1cc(NC(=O)CSC(=S)N2CCCC2)c(OC)cc1Cl | 8.65% (inactive)
27 | O=C(OCC(O)C(O)COC(=O)c1ccccc1)c1ccccc1 (centres undefined) | 1.36% (inactive)

Row | Compound | inhibition
28 | COc1ccc(N2CCN(CCNS(=O)(=O)c3ccc([N+](=O)[O-])cc3)CC2)cc1 | -4.73% (inactive)
29 | CC1CN(Cc2ccco2)C(=S)N(c2ccccc2)C1=O (centres undefined) | 6.21% (inactive)
30 | O=C(COC(=O)c1ccc2ncsc2c1)Nc1ccc(Cl)cc1 | 14.3% (inactive)
31 | CC(C)c1ccc(C2C(C#N)=C(N)Oc3c2oc(CO)cc3=O)cc1 (centres undefined) | 2.64% (inactive)
32 | Cc1ccc(-n2nc(-c3ccco3)cc2C(=O)NCc2cccnc2)cc1 | 35.6% (active)
33 | CCOC(=O)c1ccc(N2C(=O)CC(N3CCC(C(=O)OCC)CC3)C2=O)cc1 (centres undefined) | 53.2% (active)
34 | O=C(N1CCOCC1)N1CC[C@H]2[C@H](CCCN2Cc2ccc(F)cc2)C1 | 5.12% (inactive)
35 | Cc1sc(NC(=O)c2ccc3ncsc3c2)c(C(N)=O)c1C | 33.8% (active)
36 | CN(C)C(CNC(=O)CCCOc1ccccc1)c1ccco1 (centres undefined) | -0.86% (inactive)
37 | Cc1cccc(NC(=O)CSc2nnc(NC(=O)CN3CCOCC3)s2)c1 | 0.98% (inactive)
38 | O=S(=O)(NC1CC1)c1ccc2c3c(cccc13)CC2 | -2.46% (inactive)
39 | C[C@@H]1COc2cccc(N3CCCC3)c2S(=O)(=O)N1C | 10.8% (inactive)
40 | Cc1cccc(-c2nc3c(c(SCC(=O)N4CCOCC4)n2)CCCC3)c1 | -2.28% (inactive)
41 | CC(=O)NC(CC(=O)Nc1nc(-c2ccccc2)c(C(C)=O)s1)c1ccccc1 (centres undefined) | 1.97% (inactive)
42 | COCCNC(=O)C(c1ccc(C)cc1)N(C(=O)CCC(=O)Nc1ccccn1)c1cccc(C)c1 (centres undefined) | -0.11% (inactive)
43 | COC(=O)CC1CCc2cc(C)cc(C(CC(C)C)NC(=O)[C@H](CC(C)C)NC(=O)OCc3ccccc3)c2O1 (some centres undefined) | -2.67% (inactive)
44 | CC(=O)N1CCCc2cc(S(=O)(=O)N3CCCC(C(=O)N4CCN(c5cccc(Cl)c5)CC4)C3)ccc21 (centres undefined) | -1.42% (inactive)
45 | CSc1ccc(/C=N/N2CCN(Cc3ccccc3Cl)CC2)cc1 | 1.95% (inactive)
46 | NC(=O)C1(N2CCCC2)CCN(Cc2ccccc2)CC1 | 2.71% (inactive)
47 | Cc1c(NC(=O)/C=C/C(=O)O)cccc1[N+](=O)[O-] | 70.3% (active)
48 | O=C(C1=C(O)C(=O)N(c2ncccn2)C1c1cccs1)c1ccco1 (centres undefined) | -1.95% (inactive)
49 | O=C(Nc1cc(Cl)cc(Cl)c1)OCCN1CCCC12CCC(c1ccccc1)CC2 (centres undefined) | -4.6% (inactive)
50 | COC[C@@H]1CCCN1c1ccc2c(c1)O[C@H](C)CCN(C1CC1)S2(=O)=O | -6.48% (inactive)
51 | COc1ccccc1OCCC(=O)OCC(=O)NCc1ccccc1 | 0.43% (inactive)
52 | COc1ccc(N2CCN(CCNS(=O)(=O)c3ccc(C(C)(C)C)cc3)CC2)cc1 | 0.09% (inactive)
53 | COc1ccc(NC(=O)c2ccc(C#CC(C)(C)O)cc2)cc1 | 25.5% (active)
54 | COc1ccc(CN2C/C(=C/c3ccccc3)N3C(=O)C[C@@H](c4ccccc4)N=C23)c(OC)c1 | 0.52% (inactive)
